# Source: PubChem BioAssay (NCI)
# The panel holds about 79,000 compounds, 15% with a hit somewhere; the sample as a whole holds those more often. A number with no mark means an inactive call. Calls of active or inactive are those of the source. Rule as the data show it: active = growth inhibition above about 70%; inactive = the rest. Where a SMILES comes first, the peptide text is derived from it. The star is where a group is joined. Boc = CC(C)(C)OC(=O)*
# Assays:
# [1] = NCI Yeast Anticancer Drug Screen. Data for the rad50 strain (AID 155);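 also: 0% = growth of vehicle-only cultures of the same strain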; conditions: S. cerevisiae rad50 strain growth inhibition; at 50.0 µM; hits give high values
# Method in brief: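 Compounds were tested on a yeast strain with an engineered DNA damage repair alteration; the reported value is growth inhibition normalised to vehicle treatment.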
# [2] = NCI Yeast Anticancer Drug Screen. Data for the mec2-1 strain (AID 157); conditions: S. cerevisiae mec2-1 strain, at 50.0 µM, hits give high values
# Method in brief: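 Vehicle-treated cultures served as reference for growth inhibition of compound-exposed mec2-1 yeast.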
# [3] = NCI Yeast Anticancer Drug Screen. Data for the sgs1 mgt1 strain (AID 161);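 also: 0% = growth of cultures given vehicle only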; conditions: S. cerevisiae sgs1 mgt1 strain, at 50.0 µM, hits give high values
# Method in brief: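 Read-out: growth inhibition vs vehicle controls. Cells: mutant yeast strain deficient in DNA damage repair.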
# [4] = NCI Yeast Anticancer Drug Screen. Data for the cln2 rad14 strain (AID 165);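 also: 0% = growth equal to vehicle treated cultures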; conditions: S. cerevisiae cln2 rad14 strain, at 50.0 µM, hits give high values
# Method in brief: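 Each compound was tested on cln2 rad14 yeast. Inhibition of growth was calculated against vehicle-exposed controls.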
# [5] = NCI Yeast Anticancer Drug Screen. Data for the bub3 strain (AID 167); conditions: S. cerevisiae bub3 mutant strain, at 50.0 µM, hits give high values
# Method in brief: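 Growth of a checkpoint-deficient yeast mutant is measured after compound exposure. Values represent inhibition relative to vehicle.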
# [6] = NCI Yeast Anticancer Drug Screen. Data for the mlh1 rad18 strain (AID 175); conditions: S. cerevisiae mlh1 rad18 strain growth inhibition; at 50.0 µM; hits give high values
# Method in brief: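 Vehicle-treated cultures served as the reference for growth inhibition in a yeast strain carrying DNA damage repair alterations exposed to each compound.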
SMILES,growth inhibition [1],growth inhibition [2],growth inhibition [3],growth inhibition [4],growth inhibition [5],growth inhibition [6]
O=C(NCCc1ccccc1)c1ccc(Cl)cc1,6.25%,9.8%,9.9%,10.8%,26%,1.5%
CCOC(=O)C1(C)CCC(C(C(=O)O)C(=O)O)CC1=O (configuration not stated),-10.5%,9.95%,13.7%,20.2%,21.4%,-12.5%
CCOc1ccc(/C=C2\N=C(c3ccc([N+](=O)[O-])cc3)OC2=O)cc1,11.2%,19.8%,3%,3.45%,15.6%,8.15%
[Cl][Pt+2][Cl].[NH-]CC1([NH-])CCCCC1,-10.2%,14.1%,-19.6%,-2.8%,-5.6%,-31.9%
C1=C2/CC[C@H](Sc3ccccc3)[C@H]2C2(CCCCC/1)OCCO2,13.8%,-19%,-6.45%,-1.05%,13.2%,-4.05%
O=[N+]([O-])c1ccc(N=C/C=C/Nc2ccc([N+](=O)[O-])cc2)cc1,5%,0.7%,10.5%,-8.6%,6.3%,20.8%
CCCN(CCC)S(=O)(=O)c1ccc(NC(=O)OC2CCCCC2)cc1,37.1%,2.25%,23.6%,13.1%,-4.7%,17.9%
NCCCNCCCCNC(=O)C(O)NC(=O)CC(O)CCCCN=C(N)N (configuration not stated),-1.45%,-0.6%,-22.7%,16.8%,-2.85%,-24.1%
CC(=O)Nc1cccc(Cc2cccc(NC(C)=O)c2)c1,2.75%,-13.3%,-11.9%,-43.4%,-5.1%,-11.6%
NC(CCCCNCc1ccccc1O)C(=O)O (configuration not stated),10%,14.2%,-1.7%,7.45%,20.7%,25.9%
O=C(Nc1ccc(S(=O)(=O)N2CCCCC2)cc1)OC1CCCCC1,16.4%,3.75%,-4.2%,23.6%,30.9%,-5.45%
CC(C)C(NC(=O)OC(C)(C)C)C(=O)N1CCCC1C(=O)O (stereo not drawn) (Boc-Val-Pro-OH; configuration not given here),11.8%,-1.5%,18%,3.3%,2.3%,5.65%
COc1cccc2cc(C(C)=O)c(=O)oc12,8.65%,-5.35%,1.6%,3%,9.05%,2.85%
O=C1C(OC(=O)c2ccccc2)=C(OC(=O)c2ccccc2)C(=O)C(OC(=O)c2ccccc2)=C1OC(=O)c1ccccc1,-7.15%,-1.25%,13.8%,-22.8%,2.85%,2.75%
COC1=CC(=O)[C@H]2[C@H](C)C(c3ccccc3)[C@@]2(C)C1=O (some centres not stated),-21.5%,-1.5%,-16.6%,2.1%,-0.05%,-20.2%
COc1cccc2c1CCC(=O)C2,-31.7%,-44.8%,-35.1%,8%,-44.8%,-18.3%
COc1ccc(/C=N/NC(=O)/C(C#N)=C/c2ccc(OC)cc2)cc1,23.1%,19.1%,3.7%,-11.5%,19.4%,16.4%
CC1CCC(=O)N1C (configuration not stated),-19.1%,-1.35%,-16.1%,-21.6%,-0.45%,-9.5%
COc1ccc(C(CN(C)C(C)C)OC(=O)C(c2ccccc2)c2ccccc2)cc1OC (configuration not stated),-14.1%,-6.85%,-12.6%,-8.25%,1.25%,-17.5%
COC(=O)C1=Cc2cc(OC)c(OC)cc2[C@H](c2ccc(OC)c(OC)c2)C1C(=O)OC (some centres not stated),-6.8%,-11.7%,-31.4%,0.95%,18.2%,1.45%
CC(=O)/C(=C/n1c(=S)[nH]c2ccccc21)C(=O)Nc1ccc([N+](=O)[O-])cc1,-17.5%,-2.75%,-13.9%,-8.9%,-14.1%,-13.2%

SMILES,growth inhibition [1],growth inhibition [2],growth inhibition [3],growth inhibition [4],growth inhibition [5],growth inhibition [6]
CC1=CC(CO)C2C(=O)NC(=O)C2C1C (configuration not stated),7.2%,-6.15%,-9.75%,-39.5%,-17.1%,7.7%
COc1ccc(/C=N\O[Si](C)(C)C(C)(C)C)cc1O[Si](C)(C)C(C)(C)C,31.9%,17.2%,21.9%,5.05%,-3.25%,15.8%
COC(=O)/C=C(/C(=O)OC)N(O)C(=O)CN1C(=O)c2ccccc2C1=O,-16%,-15.9%,-18.7%,-17.3%,-5.85%,-23.2%
CCCNC(=S)/N=C/c1c(O)c2ccccc2[nH]c1=O,-40%,-44.6%,-11.7%,12.3%,6.8%,-13.6%
CN(C)c1ccc(C=C2c3ccccc3-c3ccccc32)cc1,-10.8%,-1.35%,7.75%,-80.9%,0.9%,9.1%
NC1=Nc2cc(Cl)ccc2Sc2nc3ccccc3n21,-18.4%,-65.4%,-17.6%,0.55%,10.9%,-2.8%
C=C(C)CBr,-17.1%,-7.55%,-5.95%,5.35%,-5.45%,-3.5%
Oc1cc2c(cc1C(c1ccc(F)cc1)N1CCCC1)OCO2 (configuration not stated),33.1%,19.5%,39.9%,-15.6%,37.9%,35.1%
C[CH2][Sn]([CH2]C)([n]1c2ccccc2c2c(C)c3cnccc3c(C)c21)[n]1c2ccccc2c2c(C)c3cnccc3c(C)c21,72.2% (active),14.7%,25.5%,44.5%,25.6%,71.3% (active)
COc1cc([N+](=O)[O-])c(C)cc1Br,3.55%,3.75%,4.45%,-18.3%,-10.5%,9.45%
CCCOC(=O)C(CC)CC(C)C (configuration not stated),-4.95%,2.85%,-4%,-22.7%,9.35%,14.8%
CC(O)CN1c2ccccc2Sc2ccc(Cl)cc21 (configuration not stated),19.2%,10.9%,3.35%,17.1%,-4.9%,12.8%
CCCCCCCC(CCCCCCC)(C(=O)OCC)C(=O)OCC,7.1%,-1.65%,9.1%,-37.5%,0.25%,0.9%
O=C(C[n+]1ccnc2ccccc21)c1ccc(Br)cc1,15.7%,-3.05%,2%,6.45%,-6.6%,13%
O=C(NCc1ccccc1)/C(=C/c1ccc2c(c1)OCO2)NC(=O)c1ccccc1,-42%,-50.1%,-28.5%,-6.2%,-15.2%,-22.2%
O=C(O)CO.[NH2-].[NH2-].[Pt+2],-10.1%,-17.8%,-4.85%,-14.9%,-20.2%,-18.2%
O=C(NC(Cc1ccccc1)C(=O)N1CCOCC1)c1ccccc1 (configuration not stated),6.1%,12.6%,-1.35%,3.2%,1.85%,-0.35%
CC1(O)CC2C(CC1SCCO)C2(C)C (configuration not stated),-30.4%,-10.8%,-42.1%,-11.1%,-56%,-30.5%
CC(=O)c1ccccc1NS(=O)(=O)c1ccc2nc(C)n(NS(=O)(=O)c3ccccc3C(C)=O)c(=O)c2c1,43.5%,19.6%,-5.25%,7.2%,4.55%,28.6%
COC(=O)C(c1ccccc1)C(SCc1ccccc1)c1ccccc1 (configuration not stated),2.85%,1.15%,-18.9%,0.95%,-7.15%,4.7%
CC1(O)C(O)C(O)C1(O)CO (configuration not stated) (tested in a mixture with another compound),6.55%,-3.35%,9.9%,-1.85%,-2.4%,-4.9%
